Our source for the inhibition values is PubChem BioAssay.

Structures are written as SMILES. Values without a mark were called inactive. The rule behind the calls is not given here.

This assay deals with Pantothenate synthetase (Mycobacterium tuberculosis (strain ATCC 25618 / H37Rv)) (UniProt P9WIL5). As to the kind of experiment: Recombinant Mtb pantothenate synthetase (PanC) inhibitors, coupled enzyme, confirmatory (AID 375).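 Note: 0% = full reaction with vehicle and 100% = no enzyme background.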 As to conditions: coupled enzyme assay; at 10 µM, hits give high values.
Pantothenate synthetase (Mycobacterium tuberculosis (strain ATCC 25618 / H37Rv)), sequence (P9WIL5 whole entry, looked up): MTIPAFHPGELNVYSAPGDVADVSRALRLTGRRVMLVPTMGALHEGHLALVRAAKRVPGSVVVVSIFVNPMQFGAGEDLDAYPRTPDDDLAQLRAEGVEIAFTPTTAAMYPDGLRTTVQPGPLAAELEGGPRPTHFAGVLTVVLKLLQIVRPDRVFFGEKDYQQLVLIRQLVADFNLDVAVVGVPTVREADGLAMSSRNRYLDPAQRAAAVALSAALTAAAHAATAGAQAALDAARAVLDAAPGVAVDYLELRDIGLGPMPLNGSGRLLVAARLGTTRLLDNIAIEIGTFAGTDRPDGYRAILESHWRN
For the molecule `CCOC(=O)c1c(C)n(C)c2ccc(O)c(S(=O)(=O)c3ccccc3)c12`, the inhibition is 9%.

For `CCOC(=O)c1c(NC(=O)OC)sc(C(=O)N(C)C)c1C`, the inhibition was 1%.

As to `Cc1ccc(-n2c(=O)c(C#N)cc3c(=O)n4ccccc4nc32)cc1`, the inhibition is 0%.

As for `CCOc1ccc(NC(=O)CCN2CCN(c3ccccc3)CC2)cc1`, the inhibition is 0%.

Regarding `CCOC(=O)/C(C#N)=C1\Nc2ccccc2N=C1N(CC(C)C)CC(C)C`, the inhibition is 6%.

Turning to `Cc1nc2cc(NC(=O)N3c4ccccc4CC3C)ccc2o1` (stereo not given), the inhibition is 0%.

Take `COc1ccc(Cl)cc1Nc1nc(C)cc(=O)[nH]1`: the inhibition was 3%.

As to `COCCNC(=O)c1c(N)n(/N=C/c2cccs2)c2nc3ccccc3nc12`, the inhibition is 0%.

Take `CN1CCN(C(=O)c2cnn3c(C(F)F)cc(C4CC4)nc23)CC1`: the inhibition was 6%.

Consider `CC(C)(C)c1cc(C(=S)N2CCN(CCO)CC2)cc(C(C)(C)C)c1O`, for which the inhibition was 5%.

For the molecule `COc1cc2c(cc1OC)CN(Cc1nc3ccsc3c(=O)[nH]1)CC2`, the inhibition was 6%.

On to `O=C(CCn1[nH]c(=O)c2ccccc2c1=O)NCCO`, for which the inhibition is 0%.

As to `Cc1ccc(C)c(N2CCN(S(=O)(=O)c3ccc4c(c3)OCCO4)CC2)c1`, the inhibition is 4%.

For `CCOC(=O)N1CCC(Nc2nc3ccccc3n3cnnc23)CC1`, the inhibition is 10%.

Regarding `O=C(OCC(=O)c1c[nH]c2ccccc12)C1=COCCO1`, the inhibition was 0%.

On to `CSc1nc(C)cc(Oc2ccc(=O)n(C)n2)n1`, for which the inhibition was 0%.

Take `COc1cccc(-n2c(SCC(=O)N3CCCC3)nc3c([nH]c4ccccc43)c2=O)c1`: the inhibition is 0%.

As to `O=C(CSc1nccn1Cc1ccccc1)Nc1nccs1`, the inhibition is 0%.

As for `CCOc1ccc(OCC)c(NS(=O)(=O)c2ccc3c(c2)n(C)c(=O)c(=O)n3C)c1`, the inhibition was 3%.

On to `O=C(Nc1ccccc1N1CCCCC1)c1ncoc1-c1ccc(F)cc1`, for which the inhibition was 1%.

As for `O=C(CN1CCN(c2ccc(F)cc2)CC1)OCc1ccccc1`, the inhibition is 3%.

Regarding `CCc1ccc(C=NC23CN4CN(CN(C4)C2)C3)s1`, the inhibition was 0%.

`Cc1ccccc1CN1CCN(CC(=O)NCc2ccco2)C1=O`: the inhibition is 0%.

`Cc1ccc(C)c(N2CCN(C(=O)CCCn3c(=S)[nH]c4cc5c(cc4c3=O)OCO5)CC2)c1`: the inhibition is 0%.

Consider `CCn1c(C(=O)N2CCCC(C(=O)NCCCc3ccccc3)C2)cc2sccc21` (stereo not given), for which the inhibition was 0%.

`CCCn1c(SCC(=O)Nc2ccccc2C(=O)OC)nc2c1c(=O)n(C)c(=O)n2C`: the inhibition was 3%.

Turning to `COc1cccc(CN=CC2=C(O)CC(C)(C)CC2=O)c1OC`, the inhibition is 0%.

Regarding `CC(=O)Nc1ccc(S(=O)(=O)Nc2nc3ccccc3nc2N2CCCC2)cc1`, the inhibition is 8%.

For `COCc1nnc(NC(=O)c2ccc(NC(C)=O)cc2)s1`, the inhibition is 2%.

Take `COc1ccc(NS(=O)(=O)c2ccc(N)cc2)nn1`: the inhibition was 1%.

Take `COc1cccc(C(=O)n2cnnc2N)c1OC`: the inhibition is 4%.

Consider `CC1(C)OC(=O)C(=CNc2ccccc2F)C(=O)O1`, for which the inhibition was 0%.

On to `Nc1nc(C2C(=O)CCCC2=O)cs1`, for which the inhibition was 0%.

For `Cc1cc(C(=O)O)ccc1-n1c(C)ccc1C`, the inhibition is 6%.

As for `Cc1cc(=O)[nH]c2c1cnn2Cc1ccccc1`, the inhibition is 1%.

For the molecule `COc1cccc2cc(C(=O)Nc3cccnc3N3CCOCC3)c(=O)oc12`, the inhibition was 0%.

With `O=C1C2ON(c3ccc(Cl)cc3)C(c3ccco3)C2C(=O)N1c1ccccc1` (stereo not given), the inhibition is 0%.

Take `Cc1nc2cc(Cl)ccc2n1CCO`: the inhibition is 2%.

With `COc1cccc(NC(=O)Cc2nnc(SCC(=O)c3ccccc3)n2C)c1`, the inhibition was 0%.

As for `Cc1cnc(NC(=O)CSc2nc3ccccc3c(=O)[nH]2)s1`, the inhibition is 3%.
